Screening data as filed in PubChem.
In the library only some 2.4% were active in any assay of this set; here they are far more common.
Pf Dd2 growth: inhibitors of Plasmodium falciparum Dd2 growth. P. falciparum Dd2 growth, SYBR Green, 72 h; stronger effect = lower value. activity change, % at 10 µM. hit rate 2.3% among 94,000. AID 1159554; in the data active = activity change below about -80%
C diff HTS: C. difficile growth inhibition; growth activity, negative = inhibition, % at 16 µg/mL (by protocol); Clostridium difficile clinical isolate growth, OD600, 24 h; stronger effect = lower value; hit rate 0.25% among 86,000;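 active = mean growth activity at or below -80% and every replicate also at or below -80%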
Each line names hits and unclear results; the compound was inactive in the other large screens.

COc1ccc2c3c([nH]c2c1)[C@@H](CO)N(C(=O)Nc1ccc(F)cc1)CC31CCN(Cc2cc(-c3ccccc3)on2)CC1	Pf Dd2 growth -83
C[C@@H]1CCCCO[C@H](CN(C)C(=O)Nc2ccc(C(F)(F)F)cc2)[C@H](C)CN([C@@H](C)CO)C(=O)c2cc(NC(=O)C3CCCCC3)ccc2O1	Pf Dd2 growth -83.2
C[C@H](CO)N1C[C@H](C)[C@H](CN(C)C(=O)C2CC2)Oc2cc(C#Cc3ccccc3)ccc2S1(=O)=O	Pf Dd2 growth -91.8
Cc1noc(C)c1NC(=O)N(C)C[C@H]1Oc2c(NC(=O)CCCCCC(=O)Nc3ccccc3N)cccc2C(=O)N([C@@H](C)CO)C[C@H]1C	Pf Dd2 growth -86
CO[C@H]1CN(C)C(=O)c2ccc(NC(=O)Nc3cc(Cl)cc(Cl)c3)cc2OC[C@H](C)NC[C@@H]1C	none
C[C@@H]1CN([C@@H](C)CO)C(=O)Cc2cc(NC(=O)Nc3ccc(F)cc3)ccc2O[C@@H]1CN(C)Cc1ccc(Oc2ccccc2)cc1	none
CO[C@H]1CN(C)C(=O)c2cc(NC(=O)Nc3ccc(C(F)(F)F)cc3)ccc2OC[C@@H](C)NC[C@H]1C	none (no result: C diff HTS)
Cc1noc(C)c1NC(=O)Nc1ccc2c(c1)C(=O)N([C@@H](C)CO)C[C@H](C)[C@@H](CN(C)Cc1ccncc1)OCCCC[C@H](C)O2	none
C[C@H](CO)N1C[C@H](C)[C@@H](CN(C)CC2CC2)Oc2ccc(NC(=O)CCCN(C)C)cc2C1=O	none
COc1cccc(NC(=O)N(C)C[C@@H]2Oc3cc(C#Cc4ccc(F)cc4)ccc3S(=O)(=O)N([C@H](C)CO)C[C@@H]2C)c1	Pf Dd2 growth -89.8
CCCNC(=O)N1[C@H](CO)[C@@H](c2ccccc2-c2ccccc2F)[C@@H]1C#N	none
C[C@@H]1CCCCO[C@H](CN(C)C(=O)Nc2ccc(F)cc2)[C@@H](C)CN([C@@H](C)CO)C(=O)c2cc(NS(=O)(=O)c3ccccc3)ccc2O1	none
C[C@@H]1CN([C@@H](C)CO)C(=O)c2c(c3ccccc3n2C)-c2ccccc2CO[C@H]1CN(C)C(=O)Nc1cccc(Cl)c1Cl	Pf Dd2 growth -94.1
CO[C@H]1CN(C)C(=O)c2ccc(NC(=O)Nc3ccc(Cl)c(Cl)c3)cc2OC[C@H](C)NC[C@@H]1C	C diff HTS -99 (no result: Pf Dd2 growth)
C[C@@H]1CCCCO[C@@H](CN(C)C(=O)C2CCCCC2)[C@@H](C)CN([C@@H](C)CO)C(=O)c2cc(NC(=O)Nc3ccc(F)cc3)ccc2O1	none
C[C@H]1CN([C@@H](C)CO)C(=O)c2c(c3ccccc3n2C)-c2ccccc2CO[C@H]1CN(C)C(=O)Nc1cccc(Cl)c1Cl	Pf Dd2 growth -90.9
COc1ccc(S(=O)(=O)N(C)C[C@H]2OCCCC[C@H](C)Oc3ccc(NC(=O)Nc4cccc5ccccc45)cc3C(=O)N([C@@H](C)CO)C[C@H]2C)cc1	Pf Dd2 growth -83.5
C[C@@H]1CN([C@H](C)CO)C(=O)c2c(c3ccccc3n2C)-c2ccccc2CO[C@H]1CN(C)S(=O)(=O)c1cccc(F)c1	none
COc1ccc2c3c([nH]c2c1)[C@H](CO)N(C(=O)Nc1ccc(F)cc1)CC31CN(S(=O)(=O)c2cccs2)C1	none (no result: C diff HTS)
C[C@H]1CCCCO[C@H](CN(C)Cc2ccc3c(c2)OCO3)[C@@H](C)CN([C@@H](C)CO)C(=O)c2cc(NC(=O)Nc3ccc(F)cc3)ccc2O1	none
COc1ccc(CN(C)C[C@@H]2Oc3ccc(NC(=O)Cn4cnnn4)cc3C(=O)N([C@H](C)CO)C[C@H]2C)cc1	none
Cc1cc(C(=O)Nc2cccc3c2O[C@H](CN(C)Cc2ccc(C(=O)Nc4ccccc4N)cc2)[C@H](C)CN([C@H](C)CO)C3=O)n(C)n1	none
C[C@@H]1CN([C@H](C)CO)C(=O)c2cccc(NC(=O)CCCCCC(=O)Nc3ccccc3N)c2O[C@@H]1CN(C)C(=O)Nc1ccc2c(c1)OCO2	Pf Dd2 growth -82
O=C(C[C@@H]1C[C@H]2c3cc(NS(=O)(=O)c4ccc(F)cc4)ccc3O[C@H]2[C@H](CO)O1)NC1CCCCC1	none (no result: C diff HTS)
CO[C@@H]1CN(C)C(=O)c2ccc(NC(=O)Nc3ccccc3Cl)cc2OC[C@H](C)NC[C@@H]1C	none (no result: C diff HTS)
C[C@@H]1CN([C@H](C)CO)C(=O)c2cc(NC(=O)CCCCCC(=O)Nc3ccccc3N)ccc2O[C@@H]1CN(C)C(=O)Nc1ccc2c(c1)OCO2	none
C[C@@H]1CN([C@H](C)CO)C(=O)c2cc(NC(=O)Nc3ccccc3)ccc2O[C@@H](C)CCCCO[C@@H]1CN(C)C(=O)C1CCCCC1	Pf Dd2 growth -86.4
CC(C)NC(=O)N(C)C[C@H]1Oc2c(NS(=O)(=O)c3ccccc3)cccc2C(=O)N([C@@H](C)CO)C[C@@H]1C	none
COc1ccccc1S(=O)(=O)N(C)C[C@H]1OCc2ccccc2-c2c(n(C)c3ccccc23)C(=O)N([C@@H](C)CO)C[C@H]1C	none
CN1c2ccc(Br)cc2[C@@H]2[C@@H](CCN2C(=O)C2CCCC2)[C@@H]1CO	none
CO[C@@H]1CN(C)C(=O)c2ccc(NC(=O)Nc3ccccc3F)cc2OC[C@@H](C)N(C)C[C@@H]1C	none
CO[C@@H]1CN(C)C(=O)c2ccc(NC(=O)NC(C)C)cc2OC[C@@H](C)N(C(=O)NC(C)C)C[C@@H]1C	none
COc1ccc2c3c([nH]c2c1)[C@@H](CO)N(C(=O)Nc1ccc(F)cc1)CC31CCN(S(=O)(=O)c2cccc(C)c2)CC1	none
CO[C@@H]1CN(C)C(=O)c2ccc(NC(=O)Nc3ccc(C(F)(F)F)cc3)cc2OC[C@H](C)NC[C@H]1C	Pf Dd2 growth -95 (no result: C diff HTS)
COc1ccc(S(=O)(=O)N(C)C[C@@H]2OCCCC[C@@H](C)Oc3ccc(NC(=O)Nc4cccc5ccccc45)cc3C(=O)N([C@H](C)CO)C[C@H]2C)cc1	none
C[C@H](CO)N1C[C@H](C)[C@@H](CN(C)C(=O)Nc2cccc(Cl)c2Cl)OCc2ccccc2-c2c(n(C)c3ccccc23)C1=O	none
C[C@@H]1CN([C@H](C)CO)C(=O)c2cccc(NC(=O)Nc3ccc(F)cc3)c2O[C@@H]1CN(C)Cc1ccc(C(=O)Nc2ccccc2N)cc1	Pf Dd2 growth -89
C[C@@H]1CN([C@@H](C)CO)C(=O)c2cccc(NC(=O)Nc3ccc(F)cc3)c2O[C@@H]1CN(C)S(=O)(=O)c1cn(C)cn1	none (no result: C diff HTS)
C[C@H](CO)N1C[C@H](C)[C@H](CN(C)S(=O)(=O)c2ccccc2F)OCc2ccccc2-c2c(n(C)c3ccccc23)C1=O	Pf Dd2 growth -87
N#C[C@@H]1[C@@H](c2ccccc2-c2ccccc2F)[C@H](CO)N1C(=O)C1CC1	Pf Dd2 growth -88
Cc1ccccc1S(=O)(=O)N1[C@@H]2Cn3c(cccc3=O)[C@H]1[C@@H](C(=O)N1CCOCC1)[C@@H]2CO	none
C[C@@H]1CCCCO[C@H](CN(C)C(=O)Nc2ccc(F)cc2)[C@@H](C)CN([C@@H](C)CO)C(=O)c2cc(NC(=O)NC3CCCCC3)ccc2O1	none
C[C@@H]1CN([C@H](C)CO)C(=O)c2cc(C#CC3(O)CCCC3)cnc2O[C@@H]1CN(C)C(=O)C1CC1	none (no result: C diff HTS)
C[C@@H]1CCCCO[C@H](CN(C)Cc2ccc(C(F)(F)F)cc2)[C@@H](C)CN([C@@H](C)CO)C(=O)c2cc(NC(=O)Nc3ccc4c(c3)OCO4)ccc2O1	Pf Dd2 growth -80.9 (no result: C diff HTS)
Cc1noc(C)c1S(=O)(=O)N(C)C[C@H]1Oc2ccc(NS(=O)(=O)c3cccs3)cc2C(=O)N([C@@H](C)CO)C[C@H]1C	none (no result: C diff HTS)
